Reference: PubChem BioAssay (NCI)
Compounds without any hit were thinned out: in the full panel of roughly 79,000, 15% have a hit. A number with no mark means an inactive call. The source made the active and inactive calls. No stated cut-off is given here; in the data, active means growth inhibition above about 70%; inactive means the rest.

Legend:
[1] = NCI Yeast Anticancer Drug Screen. Data for the rad50 strain (AID 155);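 further: 0% = growth of vehicle-only cultures of the same strain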; conditions: S. cerevisiae rad50 strain growth inhibition, active compounds read high
Outline: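 Vehicle-treated cultures provide the reference for the growth inhibition reported for compound-exposed, repair-deficient yeast.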

[2] = NCI Yeast Anticancer Drug Screen. Data for the mec2-1 strain (AID 157); conditions: S. cerevisiae mec2-1 strain, active compounds read high
Outline: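 Cells of the genetically defined mec2-1 yeast strain are incubated with test compound. Inhibition of growth is calculated against vehicle-treated controls.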

[3] = NCI Yeast Anticancer Drug Screen. Data for the sgs1 mgt1 strain (AID 161);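 further: 0% = growth of cultures given vehicle only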; conditions: S. cerevisiae sgs1 mgt1 strain, active compounds read high
Outline: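 Read-out: growth inhibition vs vehicle controls. Cells: mutant yeast strain deficient in DNA damage repair.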

[4] = NCI Yeast Anticancer Drug Screen. Data for the cln2 rad14 strain (AID 165);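 further: 0% = growth equal to vehicle treated cultures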; conditions: S. cerevisiae cln2 rad14 strain, active compounds read high
Outline: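 The screen exposed genetically defined yeast (cln2 rad14) to test compounds and scored growth inhibition relative to vehicle-treated controls.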

[5] = NCI Yeast Anticancer Drug Screen. Data for the bub3 strain (AID 167); conditions: S. cerevisiae bub3 mutant strain, active compounds read high
Outline: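 Mutant yeast screening strain plus compound; vehicle-treated cultures serve as the 0% inhibition reference.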

[6] = NCI Yeast Anticancer Drug Screen. Data for the mlh1 rad18 strain (AID 175); conditions: S. cerevisiae mlh1 rad18 strain growth inhibition, active compounds read high
Outline: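 Compound-treated yeast growth, normalised to vehicle controls. Strain bears defined DNA repair mutations.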

[7] = at 5.0 µM (retest, dose inferred, filed as 0.5)
[8] = at 50.0 µM (retest, dose inferred, filed as 5.0)

| SMILES | growth inhibition [1, 7] | growth inhibition [1, 8] | growth inhibition ([1]; at 50.0 µM) | growth inhibition [2, 7] | growth inhibition [2, 8] | growth inhibition ([2]; at 50.0 µM) | growth inhibition [3, 7] | growth inhibition [3, 8] | growth inhibition ([3]; at 50.0 µM) | growth inhibition [4, 7] | growth inhibition [4, 8] | growth inhibition ([4]; at 50.0 µM) | growth inhibition [5, 7] | growth inhibition [5, 8] | growth inhibition ([5]; at 50.0 µM) | growth inhibition [6, 7] | growth inhibition [6, 8] | growth inhibition ([6]; at 50.0 µM) |
| --- | --- | --- | --- | --- | --- | --- | --- | --- | --- | --- | --- | --- | --- | --- | --- | --- | --- | --- |
| COc1ccc(/C=C2\C(=O)N(C)C(=O)c3cc(OC)c(OC)cc32)cc1OC | 1% | 12% | 61.4% | 0% | 16% | 47.5% | -3% | -4% | 62.9% | 0% | 19% | 46.6% | 5% | 32% | 39.5% | 2% | 19% | 65% |
| CCNc1cc(SC)nc(N)n1 | 1% | -4% | 1.2% | -1% | 2% | 37.1% | -1% | -3% | -7.6% | -8% | 3% | -3.6% | -2% | -1% | -23.2% | 1% | -4% | -22.4% |
| Cc1noc(NS(=O)(=O)c2ccc(NCc3c4ccccc4nc4cc(Cl)ccc34)cc2)c1C | 4% | -13% | 98.5% (active) | 4% | -7% | 98.9% (active) | 5% | -6% | 98.5% (active) | 1% | -3% | 98.2% (active) | 9% | -3% | 98.2% (active) | 3% | -5% | 98.3% (active) |
| O=C1OCC/C1=C1/CCOC1 | 73% (active) | 97% (active) | 99.2% (active) | 65% | 98% (active) | 99.3% (active) | 82% (active) | 98% (active) | 50.3% | 51% | 97% (active) | 98.8% (active) | 61% | 97% (active) | 99.2% (active) | 78% (active) | 97% (active) | 99.5% (active) |
| CCN(C(=O)C(F)(F)F)c1ccc2c(c1)C(=O)c1ccccc1-2 | 0% | 34% | 26.1% | 1% | 12% | -2.65% | -4% | 87% (active) | 42.6% | 0% | 20% | -18.2% | 38% | 70% (active) | 84% (active) | -1% | 60% | 10% |
| CC1CN(CCCN2c3ccccc3Sc3ccc(Cl)cc32)C(C)(C)C1 (configuration not stated) | 1% | 99% (active) | 99.7% (active) | 5% | 100% (active) | 99.8% (active) | 17% | 100% (active) | 99.8% (active) | 10% | 99% (active) | 99.3% (active) | 21% | 100% (active) | 99.3% (active) | 9% | 99% (active) | 99.8% (active) |
| CC1C(O)Oc2cc3c(cc2C1c1ccccc1O)OCO3 (configuration not stated) | -10% | 77% (active) | 61.8% | -41% | 84% (active) | 32.1% | -33% | 40% | 56.5% | 20% | 87% (active) | 69.7% | 25% | 84% (active) | 38.6% | -13% | 90% (active) | 54.5% |
| OCC(O)C(O)C(O)/C=N\Nc1ccccc1 (configuration not stated) | 9% | 19% | 49.6% | -3% | -6% | 44.4% | -5% | 15% | 39.5% | -3% | -7% | 43% | 1% | 31% | 51.5% | 16% | 42% | 18.1% |
| O=C(O/N=C(/Cc1ccccc1)c1ccccc1)c1ccccc1 | -15% | 63% | 90.3% (active) | -10% | 72% (active) | 28.1% | -1% | 76% (active) | 88.8% (active) | -6% | 92% (active) | 43.6% | -17% | 66% | 18.4% | 3% | 87% (active) | 93.2% (active) |
| O=C(OCc1ccccc1CN1CCOCC1)c1cccc(Br)c1 | 2% | 32% | 43.5% | -4% | 3% | 9.4% | -4% | 82% (active) | 82.8% (active) | -5% | -3% | -4.15% | 2% | 42% | 52.2% | 21% | 40% | 6.65% |
| CCC1=CCC2C(=O)c3cc4ccccc4cc3C(=O)C2C1 (configuration not stated) | 11% | 26% | 89.3% (active) | 11% | 64% | 96.2% (active) | 9% | -4% | 89.6% (active) | 2% | 20% | 37.5% | 10% | 61% | 93% (active) | 7% | 46% | 94.8% (active) |
| CC(NC(=O)OCc1ccccc1)C(=O)NNc1ccccc1Cl (configuration not stated) | 88% (active) | 96% (active) | 97.5% (active) | 9% | 99% (active) | 96.8% (active) | 49% | 99% (active) | 91.4% (active) | 29% | 68% | 98.2% (active) | 73% (active) | 42% | 97.5% (active) | 96% (active) | 99% (active) | 97.5% (active) |
| O=C(/C=C/c1ccc(Cl)c(Cl)c1)CCN1CCN(CCC(=O)/C=C/c2ccc(Cl)c(Cl)c2)CC1 | 36% | 98% (active) | 82.7% (active) | 38% | 99% (active) | 85.5% (active) | 11% | 99% (active) | 88.1% (active) | 16% | 99% (active) | 86.3% (active) | 14% | 98% (active) | 82% (active) | 44% | 98% (active) | 86.5% (active) |
| CCN(CC)CCOC(=O)C1CCCCC1C(=O)C1CCCCC1 (configuration not stated) | -3% | 3% | 29.4% | -3% | 0% | -1.6% | -7% | 5% | 21.4% | -2% | 8% | 34.5% | -3% | 14% | 0.85% | 1% | 1% | 11.7% |
| CCCCCCCCCC(=O)CC(=O)c1ccc(O)cc1O | 33% | 96% (active) | 86.5% (active) | 27% | 97% (active) | 89.5% (active) | 50% | 98% (active) | 89.7% (active) | 37% | 97% (active) | 88.6% (active) | 39% | 98% (active) | 89.2% (active) | 48% | 97% (active) | 87.5% (active) |
| COc1ccc2c(Cc3cccc([N+](=O)[O-])c3)cncc2c1O | 4% | 68% | 29.8% | -2% | 86% (active) | 35.4% | -6% | 65% | 24% | 4% | 76% (active) | 37.1% | 3% | 91% (active) | 85% (active) | 5% | 92% (active) | 58.8% |
| Nc1cccc2c1C(=O)c1cccc(Cl)c1C2=O | 31% | 83% (active) | 87.7% (active) | 3% | 16% | 11.8% | 0% | 14% | 21.1% | 1% | 2% | -82% | 5% | 21% | 58% | 11% | 30% | 50.3% |
| CC(c1ccc(OCc2ccccc2)cc1)c1cc2c(cc1OCCO)OCO2 (configuration not stated) | 3% | 46% | 61.2% | -1% | 41% | 76.2% (active) | 9% | 57% | 31.9% | -1% | 47% | 43.5% | 6% | 58% | 49.7% | 4% | 62% | 43.2% |
| Oc1ccccc1C(c1cc2c(cc1O)OCO2)N1CCOCC1 (configuration not stated) | -23% | 99% (active) | 87.3% (active) | -28% | 100% (active) | 88.7% (active) | -51% | 99% (active) | 89.8% (active) | -12% | 99% (active) | 91% (active) | -34% | 99% (active) | 91.3% (active) | 1% | 99% (active) | 91.9% (active) |
